The record followed here is PubChem BioAssay AID485346 (Sanford-Burnham Center for Chemical Genomics, 2010).

Among all 330,000 compounds or so, about 10,000 (3%) were called active.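 Rule for the calls: active = inhibition of at least 50% at 8 µM in the primary screen; inactive = the rest.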 Many of the other results were omitted from the sample, so actives are more common in it than they were.

Protein Mdm4 (Homo sapiens) + E3 ubiquitin-protein ligase Mdm2 (Homo sapiens), sequence (O15151 whole entry, looked up): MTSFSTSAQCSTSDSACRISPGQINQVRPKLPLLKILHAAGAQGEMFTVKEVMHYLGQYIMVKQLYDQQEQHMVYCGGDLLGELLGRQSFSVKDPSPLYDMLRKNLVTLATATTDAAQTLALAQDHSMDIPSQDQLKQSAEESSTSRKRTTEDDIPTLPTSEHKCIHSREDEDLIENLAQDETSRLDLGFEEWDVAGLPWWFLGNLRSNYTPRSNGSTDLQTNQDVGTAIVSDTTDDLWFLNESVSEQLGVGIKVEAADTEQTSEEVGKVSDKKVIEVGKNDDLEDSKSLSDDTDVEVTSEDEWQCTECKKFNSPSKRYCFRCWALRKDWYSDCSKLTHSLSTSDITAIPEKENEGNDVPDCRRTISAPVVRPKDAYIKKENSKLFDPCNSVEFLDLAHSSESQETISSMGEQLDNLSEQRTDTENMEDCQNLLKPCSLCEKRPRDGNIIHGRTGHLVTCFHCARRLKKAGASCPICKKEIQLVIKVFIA
Protein Mdm4 (Homo sapiens) + E3 ubiquitin-protein ligase Mdm2 (Homo sapiens), sequence (Q00987 whole entry, looked up): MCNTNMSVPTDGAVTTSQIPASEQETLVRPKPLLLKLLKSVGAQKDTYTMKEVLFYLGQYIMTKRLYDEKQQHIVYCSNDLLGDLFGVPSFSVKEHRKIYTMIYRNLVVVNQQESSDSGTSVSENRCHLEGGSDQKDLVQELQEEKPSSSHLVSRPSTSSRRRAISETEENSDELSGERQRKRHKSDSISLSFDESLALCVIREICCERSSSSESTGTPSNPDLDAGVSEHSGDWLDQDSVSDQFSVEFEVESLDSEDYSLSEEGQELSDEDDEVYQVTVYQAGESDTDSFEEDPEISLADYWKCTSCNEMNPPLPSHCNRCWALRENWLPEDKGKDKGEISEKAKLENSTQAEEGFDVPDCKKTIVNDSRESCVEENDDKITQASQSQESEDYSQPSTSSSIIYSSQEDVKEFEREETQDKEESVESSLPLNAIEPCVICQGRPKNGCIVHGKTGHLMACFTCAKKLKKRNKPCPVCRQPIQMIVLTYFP

This experiment has as its target Protein Mdm4 (Homo sapiens) + E3 ubiquitin-protein ligase Mdm2 (Homo sapiens) (UniProt O15151+Q00987). Nature of the experiment: inhibitors of human Mdm2-MdmX association, primary screen, cell-based, luminescence, split luciferase, SaOS-2, uHTS (AID 485346). To be noted: SaOS-2 split-luciferase Mdm2/MdmX complementation, at 8 µM, hits give high values.
In general, inhibition refers to the drop in the measured response relative to a control, in per cent. Turning to `NC(=O)c1ccc(Nc2ccc3nonc3c2[N+](=O)[O-])cc1`, the inhibition is 19.2% (inactive).

Regarding `COc1ccc(CC(=O)NCC(=O)N/N=C/c2cc(Br)ccc2OC)cc1`, the inhibition was 41.6% (inactive).

As to `Cc1cc(C)c(S(=O)(=O)N2C=CC(C(F)(F)F)=NCC2)c(C)c1`, the inhibition was 17.6% (inactive).

On to `Cc1cc(C)c(C#N)c(SCC(=O)Nc2ccccc2)n1`, for which the inhibition was -38.3% (inactive).

Consider `COc1ccc(C)cc1NC(=O)CSc1nnc2ccc(-c3ccccn3)nn12`, for which the inhibition was 15.8% (inactive).

On to `CC(NC(=S)Nc1ccccc1)C(c1cccs1)N1CCOCC1` (configuration not stated), for which the inhibition was -20.7% (inactive).

With `CN1CCN(S(=O)(=O)c2ccc(N3CCN(c4ccccc4O)CC3)c([N+](=O)[O-])c2)CC1`, the inhibition was 2.63% (inactive).

With `CC(C)c1ccccc1OCC(O)CN(CC(O)COc1cccc2ccccc12)C(C)C` (configuration not stated), the inhibition was 59.8% (active).

For the compound `CNC(=O)NC(=O)C(OC(=O)c1cccc(S(=O)(=O)N2CCCCC2)c1)c1ccccc1` (configuration not stated), the inhibition was -21.4% (inactive).

Consider `Cc1cccc(-n2c(C)cc(/C=N\NC(=O)c3cccs3)c2C)c1`, for which the inhibition is 67.2% (active).

Consider `CSc1nc(-c2ccccc2)nc(C(Cl)Cl)n1`, for which the inhibition is 101% (active).

Regarding `CCOc1ccccc1NC(=O)Cc1cccs1`, the inhibition is 2.43% (inactive).

In the case of `COc1ccc(Cn2c(=S)[nH]c3cc(C(=O)N4CCCCC4)ccc3c2=O)cc1`, the inhibition was 14.8% (inactive).

Turning to `COc1ccc(OC)c(S(=O)(=O)n2c([N+](=O)[O-])cnc2C)c1`, the inhibition was 22.7% (inactive).

Regarding `COc1ccc(C2CC(=O)Nc3sc(=N)c4c(N)c(C#N)c(N)nc4c32)cc1OC` (configuration not stated), the inhibition is 19.8% (inactive).

Take `CNC(=S)N/N=C/c1ccc(N2CCOCC2)s1`: the inhibition was -16.1% (inactive).

As to `CCCCC(O)(CCCC)C(=O)NN(C(=O)CCl)c1ccccc1`, the inhibition was 87.3% (active).

For the compound `COc1ccc(CN2CCN(C(=O)c3cc(C4CC4)nn3-c3ccccc3)CC2)cc1F`, the inhibition is 12.7% (inactive).

`O=C1NCCn2nc3ccccc3c21`: the inhibition is 16.4% (inactive).

In the case of `O=C1/C(=C/c2ccc(F)cc2)SC(=S)N1CCCC(=O)N1CCCCC1CCO` (configuration not stated), the inhibition is 81.8% (active).

`O=C(OCC(=O)N1CCN(C(=O)c2ccco2)CC1)c1c(Cl)cccc1Cl`: the inhibition is 2.03% (inactive).

For `O=C(Nc1cc(Cl)ccc1N1CCOCC1)c1ccc(N2CCCC2=O)cc1`, the inhibition was 12.9% (inactive).

For the compound `Cc1cc(C)nc(NC(=O)c2cccc([N+](=O)[O-])c2)c1`, the inhibition is 1.76% (inactive).

In the case of `O=C1OCCN1C(=O)[C@H]1[C@H](c2ccc(Cl)cc2)C(c2cccc(Cl)c2)=NN1c1ccc(Br)cc1`, the inhibition was 43% (inactive).

For the compound `COC(=O)C1CCN(C(=O)COC(=O)c2cc(S(=O)(=O)N3CCOCC3)ccc2C)CC1`, the inhibition was 1.32% (inactive).

`CCN(CC)C(=O)c1nc[nH]c1C(=O)N(C)Cc1ccccc1`: the inhibition was -2.16% (inactive).

For the compound `C=CCn1c2ccccc2c2nnc(SCc3[nH]c(=O)[nH]c3C(=O)CCCCC(=O)OCC)nc21`, the inhibition is 26.8% (inactive).

As for `COc1ccc(C(=O)NC(=S)NNC(=O)c2c(-c3ccccc3)noc2C)cc1`, the inhibition was 14.7% (inactive).

In the case of `CC(C)C(=O)Nc1cccc(C(=O)Nc2ccc3c(c2)OCO3)c1`, the inhibition is -105% (inactive).

As to `Cc1ccc(S(=O)(=O)N2C[C@@H]3CCCC[C@@H]3[C@@H](C)[C@H]2c2cn(Cc3ccccc3)c3ccc(F)cc23)cc1`, the inhibition was 30% (inactive).

Regarding `Cc1ccc(-c2cccc([C@H]3[C@@H]4C=CC[C@@H](C)[C@@H]4C(=O)N3Cc3ccccc3)c2)cc1`, the inhibition was 69.8% (active).

As for `O=C(NCCc1ccc(F)cc1)c1ccc(S(=O)(=O)N2CCCCC2)cc1`, the inhibition was 0.124% (inactive).

As for `CCOC(=O)C1CSC(CC(=O)Nc2ccc(OCC)cc2)C(=O)N1` (configuration not stated), the inhibition is 9.79% (inactive).

Take `COCCNC(=O)CSc1nc2sccc2c(=O)n1-c1ccccc1`: the inhibition is 6.49% (inactive).

Turning to `Cc1ccc2[nH]c3c(=O)n(CC(=O)NCCc4ccc(Cl)cc4)ncc3c2c1`, the inhibition was -13.8% (inactive).

In the case of `COc1cccc(-n2c(SCC(=O)NC3CCCCC3)nc3n[nH]c(C)c3c2=N)c1`, the inhibition was 53.3% (active).

As to `O=C(N[C@@H](Cc1c[nH]c2ccccc12)C(=O)O)OCC1c2ccccc2-c2ccccc21`, the inhibition is -20.2% (inactive).

In the case of `CCCN(CCC)c1nc2c(C)cccn2c(=O)c1/C=C1/SC(=S)N(Cc2ccco2)C1=O`, the inhibition is 2.98% (inactive).

`Cc1ccc(NC(=O)/C(=C/c2ccc([N+](=O)[O-])cc2)NC(=O)c2ccccc2)cc1`: the inhibition was 17.1% (inactive).

Consider `CC(C)(C)C(=O)NC1CC2CCCC(C1)N2C(=O)Nc1ccccc1F` (configuration not stated), for which the inhibition is -1.01% (inactive).

For the compound `Cc1ccc(NC(=O)c2nc[nH]c2C(=O)N[C@@H](CCCCNC(=O)OC(C)(C)C)C(=O)OC(C)(C)C)cc1`, the inhibition is 31.7% (inactive).

In the case of `CCOC(=O)c1ccc(N2C(=O)CC(N(C)Cc3ccccc3)C2=O)cc1` (configuration not stated), the inhibition was -7.46% (inactive).

For the compound `Cn1nc(-c2ccccc2)c(CSc2cccc(Cl)c2)c1Cl`, the inhibition was 50.5% (active).

As for `Cc1c(/C=N\NC(=O)c2cc3ccccc3o2)c2ccccc2n1C`, the inhibition was 50.8% (active).

On to `O=c1oc2ccccc2c(CNc2ccccc2)c1[N+](=O)[O-]`, for which the inhibition was 7.52% (inactive).

Turning to `COc1cnc(-c2ccccn2)nc1Oc1ccc(C(C)(C)C)cc1`, the inhibition was 37.6% (inactive).

In the case of `CCOC(=O)Cn1c2c(c(-c3ccccc3OC)cc1=O)CCCC2`, the inhibition is -13.8% (inactive).

With `COc1cccc(OCc2nnc3n2N=C(c2ccccc2)C(CC(=O)O)S3)c1` (configuration not stated), the inhibition was -4% (inactive).

For the compound `O=[N+]([O-])c1ccccc1/C=C/CN1CCC(O)CC1`, the inhibition was -3.09% (inactive).

For `O=S(=O)(NCCS(=O)(=O)N1CCN(c2ccccc2)CC1)c1ccc(F)cc1`, the inhibition is 23.9% (inactive).

Turning to `COc1cc(NC(=O)c2ccccc2NS(=O)(=O)c2ccc(Cl)s2)cc(OC)c1`, the inhibition was 85.1% (active).

For the compound `Cn1nccc1NS(=O)(=O)c1ccc(F)cc1`, the inhibition is -11.5% (inactive).

For the compound `CCC(CC)c1nnc(NC(=O)c2nn(C)c(=O)c3ccccc23)s1`, the inhibition is -51.8% (inactive).

Turning to `CCOc1ccc(-c2cc(C(=O)N/N=C/c3ccc(O)cc3)c3ccccc3n2)cc1`, the inhibition is 76.9% (active).

As to `CCN(CCCNC(=O)CCn1c(=O)[nH]c2ccsc2c1=O)c1ccccc1`, the inhibition was 0.795% (inactive).

As for `O=C(CCNc1n[nH]c(=O)[nH]c1=O)N/N=C\c1ccc(Br)cc1`, the inhibition is 9.18% (inactive).

In the case of `Cc1ccc2[nH]c3c(=O)n(Cc4ccccn4)cnc3c2c1`, the inhibition was 7.52% (inactive).

As to `COc1cc(OC)cc(C(=O)NC2CCN(C(=O)N3c4ccccc4Sc4ccccc43)CC2)c1`, the inhibition was 9.25% (inactive).

Regarding `CCc1cccc(NC(=O)CCC(=O)O)c1`, the inhibition is 3.13% (inactive).

In the case of `CCOCc1nnc(NC(=O)CCC2CCCCC2)s1`, the inhibition was 15.7% (inactive).

For the compound `CN(CC(=O)Nc1c(Cl)cccc1Cl)C(=O)c1ccncc1`, the inhibition is 19.3% (inactive).

As for `C=CCN1C(=O)C(O)(CC(=O)c2ccc(Cl)cc2)c2ccccc21` (configuration not stated), the inhibition is 4.99% (inactive).
